TRPV1 ag – activates the human vanilloid receptor TRPV1; Q8NER1; TRPV1-expressing cells, Fluo-8 calcium influx, agonist mode; activation, % at 8.33 µM; 320,000 compounds, 0.19% hits; in the data active means activation above about 80%; inconclusive means between about 30% and that limit; further: 0% is about no effect
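Fluo-8 calcium influx in TRPV1-expressing cells, kinetic read (ex 480/em 520 nm). Compound added and read 3 min for agonist activity, followed by capsaicin at EC20 final and 2 min further read for enhancement.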
TRPV1 potentiator – human TRPV1 potentiation. TRPV1-expressing cells, Fluo-8 calcium influx, capsaicin EC20 potentiation. 320,000 compounds, 0.02% hits. Q8NER1. potentiation, % at 8.33 µM. AID 540277; in the data active means potentiation above about 80%; inconclusive means between about 30% and that limit; further: 0% is about no effect
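TRPV1-expressing cells were cultured overnight at 35.5C and loaded with Fluo-8 calcium dye for 40 to 90 min at room temperature. After a 10 s baseline, compound was added and calcium influx was read kinetically for 3 min (ex 480/em 520 nm).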
TRHR agonist – agonists of human TRH receptor; P34981; TRHR cells, calcium flux fluo-8, FDSS agonist mode; activation, % at 2 µM; 360,000 compounds, 0.18% hits; in the data active means activation above about 30%; further: 0% is about no effect
Target sequence (P34981 whole entry, looked up): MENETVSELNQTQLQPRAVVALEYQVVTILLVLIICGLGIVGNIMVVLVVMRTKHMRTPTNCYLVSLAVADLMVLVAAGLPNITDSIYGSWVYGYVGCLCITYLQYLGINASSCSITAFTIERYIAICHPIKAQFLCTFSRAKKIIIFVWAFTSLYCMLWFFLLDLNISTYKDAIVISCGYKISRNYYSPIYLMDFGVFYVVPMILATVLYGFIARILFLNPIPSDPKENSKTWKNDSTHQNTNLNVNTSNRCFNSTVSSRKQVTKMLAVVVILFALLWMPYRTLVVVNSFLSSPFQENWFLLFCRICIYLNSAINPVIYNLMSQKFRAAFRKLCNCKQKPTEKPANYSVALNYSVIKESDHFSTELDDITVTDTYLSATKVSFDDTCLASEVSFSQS
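Fluo-8-loaded TRHR cells; 10 s baseline, compound added, kinetic Ca2+ fluorescence read 1/s, agonist mode.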
TRPML1 agonist – agonists of human TRPML1 channel; Q9GZU1; TRPML1-expressing cells, Ca2+ dye fluorescence, FDSS; activation, % (no concentration beside the values); 410,000 compounds, 0.12% hits; in the data active means activation above about 50%; inconclusive means mostly about 30% to 49%; further: 0% is about no effect
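TRPML1-DL cells, Tet-induced overnight (~16 h, 37 degrees C), loaded 45-90 min at room temperature with Ca8 no-wash calcium dye plus quencher. FDSS fluorescence: 10 s baseline, compound pin-transfer, 110 s agonist read, then EC80 54-4 (4uM final) and 110 s antagonist read.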
TRHR PAM – allosteric enhancers of human TRH receptor | TRHR cells, fluo-8 calcium fluorescence, EC20 TRH enhancement | enhancement, % at 2 µM | 360,000 compounds, 0.66% hits | P34981; in the data active means enhancement above about 30%; further: 0% is about no effect
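TRHR-expressing cells loaded with fluo-8 calcium dye were read kinetically (ex 480/em 530) during compound addition, then stimulated with an EC20 of TRH (10 nM final). Enhancement of the Gq-mediated intracellular calcium response was scored.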
TRPML1 blocker – inhibitors of human TRPML1 channel; Q9GZU1; 390,000 compounds, 0.02% hits; TRPML1-inducible cells, Ca2+ dye fluorescence, FDSS; hits give low values; inhibition of EC80 agonist-evoked calcium signal; activity change, negative = inhibition, % (no concentration beside the values); AID 624415; in the data active means activity change below about -50%; inconclusive means between about -30% and that limit;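 further: stimulus is agonist 54-4 at its EC80 concentration; on the % scale 0 is the no-effect control and ±100 the full control effect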
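Calcium fluorescence in TRPML1-DL cells induced overnight with Tet: a 110 s read after compound pin addition, then a 110 s antagonist read after challenge with 54-4 at 4 uM final (EC80).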
Numbers without * were called inactive; ? = inconclusive; . = no result given. Only some compounds are listed: those with a hit (about 0.96% of all), similar ones and a draw of the others.

SMILES	TRPV1 ag	TRPV1 potentiator	TRHR agonist	TRPML1 agonist	TRHR PAM	TRPML1 blocker
Cc1cc(C)cc(Cn2ncc3c4sc(C)cc4n(C)c3c2=O)c1	.	.	-2	.	8	.
CCN(CC)S(=O)(=O)c1cc(C(=O)Nc2ccccc2C(=O)O)ccc1OC	1	?	-1	2	39*	-3
Cn1nnnc1Sc1ncnc2scc(-c3cccc(Cl)c3)c12	.	.	-1	.	-6	.
Cc1csc(C)[n+]1CCC1CCCCC1	.	.	.	-1	.	.
CCCCCCCC(O)CC(CC1CCCCC1)C(=O)NN (stereo not given)	0	5	0	0	33*	-12
CCCCCCN1C=CC(=C/C=C(\C#N)C(=O)OCC)C=C1	?	-21	165*	60*	31*	-12
CCOc1cc(/C=C2\CCCc3c2nc2ccccc2c3C(=O)O)ccc1OC	81*	-6	151*	78*	15	-11
O=S(=O)(c1ccc(Br)cc1)N1CCN(c2nc(-c3ccccc3)nc3ccccc23)CC1	.	.	.	0	.	.
Cc1cc(=O)oc2cc(NC(=O)C(CCCN=C(N)N)NC(=O)OCc3ccccc3)ccc12 (stereo not given)	-4	22	-1	0	-5	-52*
COC(=O)c1ccc(NC(=O)COC(=O)c2nc3nccc(C)n3n2)cc1	-1	-20	1	0	33*	28
CCCCc1ccc(NC(=S)Nc2cccnc2)cc1	30	-10	0	1	-2	-22
Cc1nn(C)c(C)c1N1C(=O)c2cccc3c(N)ccc(c23)C1=O	93*	-16	135*	94*	22	-11
CCN(CC)CC(=O)c1c(C)n(C)c2ccc(OC)cc12	.	.	.	0	.	.
O=C(O)c1ccccc1C(=O)Nc1ccc(Nc2ccc([N+](=O)[O-])cc2[N+](=O)[O-])cc1	-6	22	0	0	35*	-4
NC(=Nc1ccc(Cl)cc1)c1ccccc1	13	-3	31*	65*	-19	-5
CCOc1ccc(CN2CCN(C3CCSCC3)CC2CCO)cc1 (stereo not given)	5	0	0	0	41*	10
COc1ccc(S(=O)(=O)N2CCC(C(=O)Nc3ccccc3)CC2)cc1OC	.	.	-1	-1	0	8
O=C(c1ccccc1Oc1ccc(C(F)(F)F)cc1[N+](=O)[O-])N1CCOCC1	4	?	0	0	-3	-11
CCCCC(CC(O)COCC(C)C)C(=O)NN (stereo not given)	3	13	0	0	2	-1
CC(=O)c1cccc(N(CC(=O)Nc2ccccc2C(=O)N2CCCC2)S(C)(=O)=O)c1	2	18	0	0	55*	3
CC(=O)c1ccc(NC(=O)c2ccc3c(c2)N(Cc2cccc(Cl)c2)C(=O)c2ccccc2S3(=O)=O)cc1	.	.	1	4	30*	5
CCCCOC(=O)c1cc(Cl)c(O)c(OC)c1	0	2	-1	1	40*	1
CC(=O)c1ccc(N2CCN(C(=O)Cc3ccccc3)CC2)c(F)c1	?	-29	2	-1	-6	14
Cc1ccc(C(=O)OCC(=O)c2cc(C)n(CC3CCCO3)c2C)cc1 (stereo not given)	?	-14	-1	1	6	-10
c1ccc2c(c1)oc1c(NCC3CCCO3)ncnc12 (stereo not given)	-1	-4	0	0	37*	-1
Fc1ccc(CNC(=S)Nc2ccc(Cl)cc2Cl)cc1	88*	-19	1	2	-6	16
Cn1c(=O)n(C)c2cc(NS(=O)(=O)c3ccccc3)c(NCc3ccccc3)cc21	.	.	0	3	30*	-5
Cc1ccc(S(=O)(=O)N2CCOCC2)cc1C(=O)Nc1ccc2c(c1)CCC2	83*	-25	1	2	-4	19
Cc1cccc(NS(=O)(=O)c2cc3c4c(c2)CC(=O)N4CCC3)c1C	14	-11	0	1	-6	3

Screens: PubChem, National Center for Advancing Translational Sciences (NCATS)
